Assay results reported in the supplement of paper PMC10849652.
About 7,900 targets were measured; listed, in parts, are those with a hit and a random draw of the rest. About 0.6% of all pairs of compound and target were hits.

Assays:
Assay in all cases: log2 fold change, soluble protein after heating vs DMSO (PISA); higher = thermal stabilisation; K562 cells, 10 uM, 30 min; active = over 0.2 and 3.5 SD of the protein, either way, in both replicates (recomputed)
saracatinib = compound: CN1CCN(CCOc2cc(OC3CCOCC3)c3c(Nc4c(Cl)ccc5c4OCO5)ncnc3c2)CC1 [saracatinib]
Outline: (§1)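 Soluble protein was quantified by TMTpro 16plex LC-MS/MS after channel sums were equalised. It was obtained as the supernatant after 21,000xg for 90 min from pooled aliquots of K562 cells (2×10^6 cells/mL, 10 μM compound, 30 min) heated for 3 min across 48°C-58°C and extracted in PBS with 0.5% NP-40 at 4°C. Thermal stability values are relative to control samples and come from duplicates. They are given as log2 fold changes.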

sotrastaurin = compound: CN1CCN(c2nc(C3=C(c4c[nH]c5ccccc45)C(=O)NC3=O)c3ccccc3n2)CC1 [sotrastaurin]
Outline: as §1

alvocidib = compound: CN1CC[C@H](c2c(O)cc(O)c3c(=O)cc(-c4ccccc4Cl)oc23)[C@H](O)C1 [alvocidib]
Outline: as §1

Tubastatin A = compound: CN1CCc2c(c3ccccc3n2Cc2ccc(C(=O)NO)cc2)C1 [Tubastatin A]
Outline: as §1

[1] = compound: CNC(=O)C1=CC=CC=C1NC2=NC(=NC=C2Cl)NC3=C(C=C(C=C3)N4CCOCC4)OC
Outline: as §1

defactinib = compound: CNC(=O)c1ccc(Nc2ncc(C(F)(F)F)c(NCc3nccnc3N(C)S(C)(=O)=O)n2)cc1 [defactinib]
Outline: as §1

rucaparib = compound: CNCc1ccc(-c2[nH]c3cc(F)cc4c3c2CCNC4=O)cc1 [rucaparib]
Outline: as §1

[2] = compound: CNc1nc(-c2ccc3c(N)n[nH]c3c2)cc(N2C[C@@H](C(=O)NC3CCCCC3)CC[C@H]2C)n1
Outline: as §1

encorafenib = compound: COC(=O)N[C@@H](C)CNc1nccc(-c2cn(C(C)C)nc2-c2cc(Cl)cc(NS(C)(=O)=O)c2F)n1 [encorafenib]
Outline: as §1

[3] = compound: COC(=O)[C@H](CCSC)NC(=O)C1=C(C=C(C=C1)NC[C@H](CS)N)C2=CC=CC=C2
Outline: as §1

Measured: log2 fold change

NEDD4L (UniProt Q96PU5)
Sequence of UniProt Q96PU5 (Q96PU5 whole entry, looked up): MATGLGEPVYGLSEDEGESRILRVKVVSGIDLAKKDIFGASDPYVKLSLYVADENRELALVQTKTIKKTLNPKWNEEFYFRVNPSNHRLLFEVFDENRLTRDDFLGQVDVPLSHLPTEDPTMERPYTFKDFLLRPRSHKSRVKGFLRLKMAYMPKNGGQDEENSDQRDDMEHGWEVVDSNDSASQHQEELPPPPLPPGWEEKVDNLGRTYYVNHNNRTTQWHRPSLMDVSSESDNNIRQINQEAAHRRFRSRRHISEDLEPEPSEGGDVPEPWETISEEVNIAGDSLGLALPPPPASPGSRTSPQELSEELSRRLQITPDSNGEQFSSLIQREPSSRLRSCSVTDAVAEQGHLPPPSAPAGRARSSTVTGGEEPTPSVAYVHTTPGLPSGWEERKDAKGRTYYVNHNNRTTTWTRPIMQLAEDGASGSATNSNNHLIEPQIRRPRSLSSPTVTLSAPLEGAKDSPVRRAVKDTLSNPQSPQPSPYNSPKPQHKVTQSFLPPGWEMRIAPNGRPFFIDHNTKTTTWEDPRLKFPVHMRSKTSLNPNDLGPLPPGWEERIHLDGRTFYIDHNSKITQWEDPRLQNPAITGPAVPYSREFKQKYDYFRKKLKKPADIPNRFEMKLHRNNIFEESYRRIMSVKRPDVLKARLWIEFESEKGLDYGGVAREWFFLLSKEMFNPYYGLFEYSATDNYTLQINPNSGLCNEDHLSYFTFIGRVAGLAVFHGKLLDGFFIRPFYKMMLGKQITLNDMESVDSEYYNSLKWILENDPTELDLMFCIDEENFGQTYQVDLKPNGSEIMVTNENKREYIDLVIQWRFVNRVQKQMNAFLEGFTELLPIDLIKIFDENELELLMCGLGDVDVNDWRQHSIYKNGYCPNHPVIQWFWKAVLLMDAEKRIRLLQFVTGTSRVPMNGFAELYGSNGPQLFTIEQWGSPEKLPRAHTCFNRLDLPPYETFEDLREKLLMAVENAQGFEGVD
inactive: saracatinib -0.014 | sotrastaurin -0.063 | alvocidib -0.121 | Tubastatin A 0.057 | [1] 0.068 | defactinib -0.135 | rucaparib 0.002 | [2] -0.059 | encorafenib 0.03 | [3] -0.023

NOL7 (UniProt Q9UMY1)
Sequence of UniProt Q9UMY1 (Q9UMY1 whole entry, looked up): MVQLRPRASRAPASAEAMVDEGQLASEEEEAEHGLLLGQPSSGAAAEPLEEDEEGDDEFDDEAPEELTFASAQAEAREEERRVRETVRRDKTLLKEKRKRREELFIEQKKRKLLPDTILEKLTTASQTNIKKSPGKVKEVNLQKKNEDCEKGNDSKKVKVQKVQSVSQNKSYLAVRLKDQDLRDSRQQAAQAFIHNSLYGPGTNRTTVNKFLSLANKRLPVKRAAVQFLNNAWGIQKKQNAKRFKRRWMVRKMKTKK
inactive: saracatinib -0.057 | sotrastaurin 0.017 | alvocidib 0.379 | Tubastatin A 0.161 | [1] 0.032 | defactinib 0.303 | rucaparib 0.312 | [2] 0.098 | encorafenib 0.1 | [3] -0.042

NOSIP (UniProt Q9Y314)
inactive: saracatinib -0.045 | sotrastaurin -0.28 | alvocidib -0.098 | Tubastatin A 0.199 | [1] 0.05 | defactinib -0.199 | rucaparib 0.003 | [2] -0.106 | encorafenib 0.181 | [3] -0.182

MRPS6 (UniProt P82932)
inactive: saracatinib -0.197 | sotrastaurin -0.058 | alvocidib -0.036 | Tubastatin A 0.011 | [1] -0.003 | defactinib -0.023 | rucaparib 0.056 | [2] 0.092 | encorafenib 0.016 | [3] -0.126

NPM3 (UniProt O75607)
inactive: saracatinib 0 | sotrastaurin 0 | alvocidib 0.032 | Tubastatin A 0.031 | [1] -0.06 | defactinib 0.001 | rucaparib 0.155 | [2] -0.042 | encorafenib 0.034 | [3] -0.04

NCKAP1 isoform 2 (UniProt Q9Y2A7)
inactive: saracatinib 0.02 | sotrastaurin -0.031 | alvocidib -0.06 | Tubastatin A 0.027 | [1] 0.006 | defactinib -0.071 | rucaparib -0.022 | [2] 0.019 | encorafenib 0 | [3] -0.007

MRFAP1 (UniProt Q9Y605)
inactive: saracatinib -0.118 | sotrastaurin 0.102 | alvocidib -0.097 | Tubastatin A 0.329 | [1] -0.003 | defactinib -0.051 | rucaparib -0.099 | [2] -0.002 | encorafenib 0.141 | [3] -0.027

OXA1L (UniProt Q15070)
inactive: saracatinib 0.018 | sotrastaurin 0.003 | alvocidib -0.01 | Tubastatin A -0.036 | [1] 0.004 | defactinib 0.005 | rucaparib -0.029 | [2] -0.054 | encorafenib -0.027 | [3] 0.031

NUDT16 (UniProt Q96DE0)
Sequence of UniProt Q96DE0 (Q96DE0 whole entry, looked up): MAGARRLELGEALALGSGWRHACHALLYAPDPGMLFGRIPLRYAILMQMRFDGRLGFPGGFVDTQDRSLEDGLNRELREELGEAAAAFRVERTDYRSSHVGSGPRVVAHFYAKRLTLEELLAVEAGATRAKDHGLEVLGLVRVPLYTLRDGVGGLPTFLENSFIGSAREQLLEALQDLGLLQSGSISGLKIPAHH
inactive: saracatinib 0.063 | sotrastaurin -0.031 | alvocidib -0.075 | Tubastatin A 0.009 | [1] -0.057 | defactinib -0.024 | rucaparib 0.009 | [2] -0.004 | encorafenib -0.017 | [3] -0.05

OPA1 isoform 2 (UniProt O60313)
inactive: saracatinib -0.072 | sotrastaurin -0.005 | alvocidib -0.047 | Tubastatin A 0.054 | [1] -0.047 | defactinib -0.024 | rucaparib -0.001 | [2] 0.064 | encorafenib 0.056 | [3] -0.047

MKNK1 (UniProt Q9BUB5)
Sequence of UniProt Q9BUB5 (Q9BUB5 whole entry, looked up): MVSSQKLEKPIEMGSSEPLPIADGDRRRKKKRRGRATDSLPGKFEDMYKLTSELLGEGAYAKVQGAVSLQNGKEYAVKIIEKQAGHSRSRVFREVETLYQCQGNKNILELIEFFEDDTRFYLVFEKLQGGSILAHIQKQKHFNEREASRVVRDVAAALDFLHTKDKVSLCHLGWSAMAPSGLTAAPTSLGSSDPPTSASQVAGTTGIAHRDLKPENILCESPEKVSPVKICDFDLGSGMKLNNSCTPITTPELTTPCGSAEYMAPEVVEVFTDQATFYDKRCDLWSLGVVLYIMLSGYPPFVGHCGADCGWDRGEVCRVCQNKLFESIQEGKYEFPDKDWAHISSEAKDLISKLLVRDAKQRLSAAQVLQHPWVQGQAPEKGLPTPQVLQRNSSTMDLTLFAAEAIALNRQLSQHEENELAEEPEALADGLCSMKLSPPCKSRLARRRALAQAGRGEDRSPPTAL
inactive: saracatinib 0.049 | sotrastaurin -0.088 | alvocidib -0.06 | Tubastatin A 0.037 | [1] 0.038 | defactinib -0.102 | rucaparib 0.099 | [2] 0.051 | encorafenib 0.018 | [3] -0.053

PAAF1 (UniProt Q9BRP4)
inactive: saracatinib 0.056 | sotrastaurin 0.016 | alvocidib -0.075 | Tubastatin A -0.008 | [1] -0.006 | defactinib -0.034 | rucaparib 0.012 | [2] -0.008 | encorafenib -0.004 | [3] 0.004

NISCH (UniProt Q9Y2I1)
inactive: saracatinib -0.037 | sotrastaurin -0.066 | alvocidib -0.054 | Tubastatin A -0.022 | [1] -0.141 | defactinib -0.128 | rucaparib -0.041 | [2] -0.072 | encorafenib 0.093 | [3] -0.12

NSDHL (UniProt Q15738)
inactive: saracatinib -0.07 | sotrastaurin 0.043 | alvocidib -0.051 | Tubastatin A -0.004 | [1] 0.072 | defactinib -0.037 | rucaparib -0.094 | [2] 0.041 | encorafenib -0.019 | [3] -0.021

MT-ATP6 (UniProt P00846)
inactive: saracatinib 0.253 | sotrastaurin -0.059 | alvocidib -0.058 | Tubastatin A 0.122 | [1] -0.018 | defactinib -0.095 | rucaparib 0.06 | [2] -0.176 | encorafenib 0.016 | [3] 0.05

MORC3 (UniProt Q14149)
Sequence of UniProt Q14149 (Q14149 whole entry, looked up): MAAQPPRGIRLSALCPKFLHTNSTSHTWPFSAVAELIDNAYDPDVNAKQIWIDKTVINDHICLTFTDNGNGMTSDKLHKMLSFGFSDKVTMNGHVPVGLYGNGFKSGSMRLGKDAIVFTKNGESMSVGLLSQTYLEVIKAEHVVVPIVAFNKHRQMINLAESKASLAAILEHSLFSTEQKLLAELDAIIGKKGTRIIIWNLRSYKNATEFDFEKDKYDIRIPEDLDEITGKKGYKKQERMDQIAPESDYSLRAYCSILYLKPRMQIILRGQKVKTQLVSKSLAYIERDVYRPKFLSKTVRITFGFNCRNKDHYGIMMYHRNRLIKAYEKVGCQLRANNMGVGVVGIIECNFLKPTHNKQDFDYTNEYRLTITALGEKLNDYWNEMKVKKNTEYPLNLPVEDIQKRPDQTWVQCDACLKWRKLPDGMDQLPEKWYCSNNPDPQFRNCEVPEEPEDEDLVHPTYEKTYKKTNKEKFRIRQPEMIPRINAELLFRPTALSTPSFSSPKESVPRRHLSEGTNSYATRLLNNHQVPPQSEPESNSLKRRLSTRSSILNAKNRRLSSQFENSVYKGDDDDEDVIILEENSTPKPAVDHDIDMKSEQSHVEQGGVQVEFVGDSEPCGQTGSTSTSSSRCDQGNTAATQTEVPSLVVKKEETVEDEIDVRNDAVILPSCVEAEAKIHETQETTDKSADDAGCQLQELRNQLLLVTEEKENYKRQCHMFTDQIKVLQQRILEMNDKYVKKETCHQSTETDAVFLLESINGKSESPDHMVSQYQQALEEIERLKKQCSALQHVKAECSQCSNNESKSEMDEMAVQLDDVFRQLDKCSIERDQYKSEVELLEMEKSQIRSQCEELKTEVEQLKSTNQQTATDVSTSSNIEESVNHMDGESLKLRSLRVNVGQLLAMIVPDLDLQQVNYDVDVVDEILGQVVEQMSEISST
inactive: saracatinib 0 | sotrastaurin -0.141 | alvocidib -0.08 | Tubastatin A -0.247 | [1] 0.249 | defactinib -0.184 | rucaparib 0.044 | [2] -0.02 | encorafenib 0.076 | [3] -0.048

NA, A0A096LPI6
inactive: saracatinib 0.05 | sotrastaurin 0.017 | alvocidib -0.02 | Tubastatin A -0.037 | [1] 0.005 | defactinib 0 | rucaparib 0.007 | [2] -0.055 | encorafenib -0.009 | [3] 0.019

NUP205 (UniProt Q92621)
inactive: saracatinib -0.003 | sotrastaurin -0.057 | alvocidib -0.127 | Tubastatin A 0.023 | [1] -0.024 | defactinib -0.132 | rucaparib -0.065 | [2] -0.012 | encorafenib 0.096 | [3] -0.038

MRPS17 (UniProt Q9Y2R5)
inactive: saracatinib -0.017 | sotrastaurin -0.138 | alvocidib 0.002 | Tubastatin A 0.072 | [1] 0.105 | defactinib 0.096 | rucaparib 0.185 | [2] 0.096 | encorafenib 0.016 | [3] -0.047

NTMT1 (UniProt Q9BV86)
Sequence of UniProt Q9BV86 (Q9BV86 whole entry, looked up): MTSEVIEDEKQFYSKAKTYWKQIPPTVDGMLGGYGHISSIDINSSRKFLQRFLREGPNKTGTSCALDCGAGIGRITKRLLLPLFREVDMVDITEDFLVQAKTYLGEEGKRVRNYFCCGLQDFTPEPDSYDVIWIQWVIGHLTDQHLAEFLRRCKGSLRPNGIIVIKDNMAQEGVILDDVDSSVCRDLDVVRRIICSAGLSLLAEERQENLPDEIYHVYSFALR
inactive: saracatinib -0.048 | sotrastaurin 0.055 | alvocidib -0.104 | Tubastatin A -0.071 | [1] -0.032 | defactinib -0.081 | rucaparib 0.169 | [2] 0.184 | encorafenib 0.06 | [3] -0.157

OTUD4 (UniProt Q01804)
inactive: saracatinib -0.031 | sotrastaurin -0.017 | alvocidib 0.036 | Tubastatin A -0.018 | [1] -0.014 | defactinib 0.054 | rucaparib 0.136 | [2] 0.019 | encorafenib 0.036 | [3] 0.001

NFE2 (UniProt Q16621)
inactive: saracatinib 0.011 | sotrastaurin -0.096 | alvocidib -0.182 | Tubastatin A 0.093 | [1] -0.025 | defactinib -0.037 | rucaparib -0.075 | [2] -0.065 | encorafenib 0.018 | [3] -0.06

NEDD4 isoform 4 (UniProt P46934)
inactive: saracatinib 0.116 | sotrastaurin -0.026 | alvocidib -0.09 | Tubastatin A 0.037 | [1] 0.041 | defactinib -0.108 | rucaparib -0.099 | [2] -0.026 | encorafenib 0.049 | [3] -0.009

OGFR (UniProt Q9NZT2)
Sequence of UniProt Q9NZT2 (Q9NZT2 whole entry, looked up): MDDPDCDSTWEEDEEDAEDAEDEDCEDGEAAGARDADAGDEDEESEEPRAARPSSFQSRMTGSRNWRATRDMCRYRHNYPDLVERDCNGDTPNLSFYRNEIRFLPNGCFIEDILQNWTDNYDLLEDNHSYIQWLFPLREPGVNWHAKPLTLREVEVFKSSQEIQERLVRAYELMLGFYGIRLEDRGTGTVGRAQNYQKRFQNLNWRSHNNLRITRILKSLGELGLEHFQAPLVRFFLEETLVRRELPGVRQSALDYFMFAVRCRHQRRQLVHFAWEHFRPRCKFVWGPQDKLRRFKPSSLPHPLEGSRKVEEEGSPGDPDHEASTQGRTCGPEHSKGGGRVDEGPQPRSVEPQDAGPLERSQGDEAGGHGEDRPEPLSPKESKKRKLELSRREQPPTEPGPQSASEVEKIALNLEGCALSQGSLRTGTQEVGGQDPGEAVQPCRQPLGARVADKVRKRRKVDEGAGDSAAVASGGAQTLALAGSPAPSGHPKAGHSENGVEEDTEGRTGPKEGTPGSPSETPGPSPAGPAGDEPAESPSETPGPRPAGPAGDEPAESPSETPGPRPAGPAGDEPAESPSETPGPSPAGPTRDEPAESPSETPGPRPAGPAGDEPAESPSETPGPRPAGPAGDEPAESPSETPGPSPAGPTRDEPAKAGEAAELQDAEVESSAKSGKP
inactive: saracatinib -0.044 | sotrastaurin -0.146 | alvocidib -0.04 | Tubastatin A 0.089 | [1] -0.028 | defactinib -0.094 | rucaparib 0.132 | [2] 0.009 | encorafenib 0.031 | [3] -0.154

NELFA (UniProt Q9H3P2)
inactive: saracatinib 0.004 | sotrastaurin -0.023 | alvocidib -0.193 | Tubastatin A 0.216 | [1] 0.078 | defactinib -0.094 | rucaparib 0.261 | [2] -0.014 | encorafenib -0.039 | [3] -0.213

NOP56 (UniProt O00567)
inactive: saracatinib -0.034 | sotrastaurin 0.018 | alvocidib 0.104 | Tubastatin A -0.01 | [1] -0.067 | defactinib 0.375 | rucaparib 0.233 | [2] -0.028 | encorafenib 0.057 | [3] 0.007

PACS1 (UniProt Q6VY07)
Sequence of UniProt Q6VY07 (Q6VY07 whole entry, looked up): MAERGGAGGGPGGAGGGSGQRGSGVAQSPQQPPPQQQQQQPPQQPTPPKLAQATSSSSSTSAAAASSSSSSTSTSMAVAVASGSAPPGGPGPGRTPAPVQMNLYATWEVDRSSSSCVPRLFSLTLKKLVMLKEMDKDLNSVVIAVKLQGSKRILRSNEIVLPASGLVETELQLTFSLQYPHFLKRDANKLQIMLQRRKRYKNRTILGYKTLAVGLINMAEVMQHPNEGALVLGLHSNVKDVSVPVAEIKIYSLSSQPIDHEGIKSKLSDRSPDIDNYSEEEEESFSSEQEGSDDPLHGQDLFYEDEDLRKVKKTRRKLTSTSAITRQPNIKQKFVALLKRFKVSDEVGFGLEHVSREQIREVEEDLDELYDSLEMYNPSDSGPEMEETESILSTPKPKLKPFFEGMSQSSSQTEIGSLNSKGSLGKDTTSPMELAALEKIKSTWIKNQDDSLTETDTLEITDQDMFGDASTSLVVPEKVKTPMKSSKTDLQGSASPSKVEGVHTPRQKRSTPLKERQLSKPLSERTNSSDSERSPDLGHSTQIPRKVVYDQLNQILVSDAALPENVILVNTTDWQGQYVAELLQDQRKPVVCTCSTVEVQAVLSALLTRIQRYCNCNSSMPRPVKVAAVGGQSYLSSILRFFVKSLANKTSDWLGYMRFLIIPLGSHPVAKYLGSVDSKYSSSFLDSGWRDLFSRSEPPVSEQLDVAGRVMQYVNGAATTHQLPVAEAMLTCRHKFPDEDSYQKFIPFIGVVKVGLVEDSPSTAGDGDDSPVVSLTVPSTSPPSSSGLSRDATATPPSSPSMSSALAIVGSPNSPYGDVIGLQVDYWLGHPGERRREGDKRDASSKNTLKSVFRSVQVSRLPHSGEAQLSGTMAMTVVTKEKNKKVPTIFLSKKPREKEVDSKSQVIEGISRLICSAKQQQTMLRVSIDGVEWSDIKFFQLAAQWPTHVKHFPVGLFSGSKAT
inactive: saracatinib -0.018 | sotrastaurin -0.043 | alvocidib 0.002 | Tubastatin A 0.038 | [1] -0.076 | defactinib -0.045 | rucaparib 0.022 | [2] 0.037 | encorafenib -0.01 | [3] -0.018

NDUFB7 (UniProt P17568)
inactive: saracatinib 0.046 | sotrastaurin -0.014 | alvocidib -0.016 | Tubastatin A 0.016 | [1] 0.021 | defactinib -0.015 | rucaparib -0.021 | [2] -0.011 | encorafenib -0.032 | [3] 0.029

NOP58 (UniProt Q9Y2X3)
inactive: saracatinib -0.044 | sotrastaurin -0.008 | alvocidib 0.075 | Tubastatin A 0.014 | [1] -0.058 | defactinib -0.004 | rucaparib 0.304 | [2] -0.01 | encorafenib 0.106 | [3] -0.076

NUCKS1 (UniProt Q9H1E3)
Sequence of UniProt Q9H1E3 (Q9H1E3 whole entry, looked up): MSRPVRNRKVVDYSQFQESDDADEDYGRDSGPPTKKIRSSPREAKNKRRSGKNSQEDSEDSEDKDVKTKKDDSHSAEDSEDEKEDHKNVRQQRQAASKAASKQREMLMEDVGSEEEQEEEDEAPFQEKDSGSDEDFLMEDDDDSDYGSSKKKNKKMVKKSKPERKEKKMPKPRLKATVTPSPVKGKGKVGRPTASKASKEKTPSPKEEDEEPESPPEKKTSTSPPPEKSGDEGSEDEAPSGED
inactive: saracatinib 0.006 | sotrastaurin 0.075 | alvocidib 0.115 | Tubastatin A -0.006 | [1] -0.167 | defactinib 0.048 | rucaparib 0.027 | [2] -0.071 | encorafenib -0.068 | [3] -0.006

OXR1 (UniProt Q8N573)
inactive: saracatinib -0.039 | sotrastaurin -0.049 | alvocidib -0.011 | Tubastatin A 0.008 | [1] -0.038 | defactinib -0.059 | rucaparib -0.014 | [2] -0.063 | encorafenib 0 | [3] 0.003
